Measurements taken from PubChem BioAssay (NCATS).
Inconclusive results are not listed. Calls of active or inactive are those of the source. Calls follow the shape of the dose curve; as a rule, active = well fitted inhibition curve with a large enough effect; inconclusive = small, poorly fitted or top-dose-only effect; inactive = no such curve, though single readings can be large or run the other way.

Biological target: Rap guanine nucleotide exchange factor 4 (Homo sapiens) (UniProt Q8WZA2)
Assay: Confirmatory qHTS for antagonist of cAMP-regulated guanine nucleotide exchange factor 4 (EPAC2) (AID 1645885); also: nearly all actives have a fitted effect of over 25% in size
Conditions: EPAC2 Rap1B-BODIPY-GDP exchange fluorescence, biochemical; series mostly up to 12.7 µM; activity change, negative = inhibition: at the top concentration
% is scaled to controls: 0 for no effect and ±100 for the full control effect; potency is read from the fitted curve at half-maximal effect.

Rap guanine nucleotide exchange factor 4 (Homo sapiens), sequence (Q8WZA2 whole entry, looked up): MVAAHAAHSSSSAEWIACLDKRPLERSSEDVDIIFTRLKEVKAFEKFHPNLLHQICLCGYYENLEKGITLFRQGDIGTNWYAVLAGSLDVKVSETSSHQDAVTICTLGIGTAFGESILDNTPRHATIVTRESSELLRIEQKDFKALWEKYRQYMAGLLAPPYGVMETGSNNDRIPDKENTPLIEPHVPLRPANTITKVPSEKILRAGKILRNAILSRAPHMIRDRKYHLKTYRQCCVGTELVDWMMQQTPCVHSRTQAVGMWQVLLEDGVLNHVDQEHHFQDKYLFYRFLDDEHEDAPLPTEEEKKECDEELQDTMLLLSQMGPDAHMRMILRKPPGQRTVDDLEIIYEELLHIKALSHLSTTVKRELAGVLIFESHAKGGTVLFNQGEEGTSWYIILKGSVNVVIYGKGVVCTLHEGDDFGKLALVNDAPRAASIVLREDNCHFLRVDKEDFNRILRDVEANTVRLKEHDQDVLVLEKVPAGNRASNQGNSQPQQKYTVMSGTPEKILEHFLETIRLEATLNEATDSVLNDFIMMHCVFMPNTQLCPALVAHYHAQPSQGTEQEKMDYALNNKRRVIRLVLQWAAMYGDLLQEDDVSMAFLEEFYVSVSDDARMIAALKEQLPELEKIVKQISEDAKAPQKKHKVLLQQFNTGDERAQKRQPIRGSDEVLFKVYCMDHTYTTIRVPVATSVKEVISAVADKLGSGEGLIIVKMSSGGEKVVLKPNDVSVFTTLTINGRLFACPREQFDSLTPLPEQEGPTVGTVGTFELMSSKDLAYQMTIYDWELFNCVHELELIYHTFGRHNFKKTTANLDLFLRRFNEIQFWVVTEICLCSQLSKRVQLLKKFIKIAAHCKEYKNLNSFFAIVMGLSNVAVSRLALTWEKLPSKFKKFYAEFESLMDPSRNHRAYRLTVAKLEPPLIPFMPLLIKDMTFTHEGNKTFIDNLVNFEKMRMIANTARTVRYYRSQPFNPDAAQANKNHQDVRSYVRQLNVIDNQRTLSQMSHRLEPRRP

| SMILES | activity change, negative = inhibition | Potency |
| --- | --- | --- |
| COc1ccc(OC)c(/C=C2\SC(=S)N(Cc3cccnc3)C2=O)c1 | 5.64% (inactive) | – |
| COC(=O)c1cc2oc(C)cc2n1Cc1cc(C)ccc1C | -22.2% (inactive) | – |
| O=C(OCCN1C(=O)c2cccc3c(N4CCOCC4)ccc(c23)C1=O)c1ccccc1Cl | 2.94% (inactive) | – |
| COc1ccc(OC)c(/C=C/c2nc3ccccc3[nH]c2=O)c1 | – | 75.7 µM (active) |
| O=S1(=O)NC(c2ccccc2)CC(CC2CCCCC2)O1 (configuration not stated) | 4.1% (inactive) | – |
| Cc1ccc2nc(/C(C#N)=C\c3ccc(N4CCOCC4)o3)[nH]c2c1 | 9.14% (inactive) | – |
| COC(=O)C1=CN(C(C)c2ccccc2)C=C(C(=O)OC)C1c1cc(OC)c(OC)c(OC)c1 (configuration not stated) | – | 26.9 µM (active) |
| COc1ccc(/C(O)=C/c2nc3ccccc3n(-c3ccccc3)c2=O)cc1 | – | 75.7 µM (active) |
| CCN(C(=O)CN1CCN(c2ccccc2O)CC1)c1c(N)n(Cc2ccccc2)c(=O)[nH]c1=O | 24.7% [at 114 µM] (inactive) | – |
| Cc1ccc(NC(=O)c2sc3nc(-c4cc5ccccc5oc4=O)[nH]c(=O)c3c2C)c(C)c1 | 9.41% (inactive) | – |
| CN(C)c1ccc(C(=O)/C=C/c2ccc(Br)cc2)cc1 | -19.9% [at 114 µM] (inactive) | – |
| CCOc1ccccc1Oc1nc(C)nc2c1oc1ccccc12 | 36.1% (inactive) | – |
| COc1cc2c(c(OC)c1OC)C(c1ccc(C)cc1)CC(=O)O2 (configuration not stated) | -20.1% (inactive) | – |
| CN1CCc2c(sc(NC(=O)CSc3ccccc3)c2-c2nc3ccccc3s2)C1 | 89.3% (inactive) | – |
| CN(C)c1ccc(/C=C/C(=O)c2cccc(Br)c2)cc1 | 19% (inactive) | – |
| Cc1cccc(-c2nc3nc(C)cc(NCc4ccccc4Cl)n3n2)c1 | -8.93% (inactive) | – |
| Nc1c(C(=O)C2CC2)sc2nc(-c3cccs3)cc(C(F)(F)F)c12 | – | 75.7 µM (active) |
